This note sets out measurements from PubChem BioAssay (NCI).

Each structure is given as a SMILES string. This is part of a sample that, as a whole, favours compounds with a hit. Of some 79,000 tested, about 15% had one in any assay. Values without a mark were called inactive. The source made the active and inactive calls. No stated cut-off is given here; in the data, active means growth inhibition above about 70%; inactive means the rest.

The nature of the first test: NCI Yeast Anticancer Drug Screen. Data for the sgs1 mgt1 strain (AID 161).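 Further: 0% = growth of cultures given vehicle only.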 Particulars: S. cerevisiae sgs1 mgt1 strain, at 50.0 µM, stronger effect = higher value. The method in brief:
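This yeast growth screen uses a strain with defined DNA-repair lesions; compound-treated growth is compared with vehicle-treated growth.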
Turning to `CCCCc1noc(N)c1SCC`, the growth inhibition is 1.2%.

`N#Cc1c(-c2ccccc2)c[nH]c1/N=C/N`: the growth inhibition was -9.75%.

With `C/C(N=NC(=S)N1CCCC1)=C1\C=CC=CN1O`, the growth inhibition was 15.4%.

In the case of `CCOC(=O)c1cn2ccccc2c1C(=O)OCC`, the growth inhibition was -7.45%.

Consider `CCOC(=O)C(C(=O)OCC)C(=O)c1cc(OC)c(OC)c(OC)c1`, for which the growth inhibition was -1.35%.

Turning to `CN(C)C(=O)c1ccccc1`, the growth inhibition was -0.35%.

Regarding `C=C1C(=O)OC2CC(C)C3CC(O)OC(OCC)C3(C)CC12` (configuration not stated), the growth inhibition is 12.4%.

In the case of `COc1ccc(C(=O)c2ccccc2)c(OC(=O)Nc2ccc(Cl)cc2)c1`, the growth inhibition was 14.9%.

On to `Cc1nnc2sc(Cl)nn12`, for which the growth inhibition is 48.1%.

Regarding `COc1cc(C(C)Cl)ccc1OC(=O)c1ccccc1` (configuration not stated), the growth inhibition is 3.95%.

`CN(C)CCCNC=O`: the growth inhibition was -26.2%.

Turning to `CC1CC[N-]C(N)N1.CC1CC[N-]C(N)N1.[Cl][Pd][Cl]` (configuration not stated), the growth inhibition is 6.75%.

The nature of the next test: NCI Yeast Anticancer Drug Screen. Data for the cln2 rad14 strain (AID 165).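 Further: 0% = growth equal to vehicle treated cultures.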 Particulars: S. cerevisiae cln2 rad14 strain, at 50.0 µM, stronger effect = higher value. The method in brief:
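Strain: cln2 rad14 yeast, altered in cell cycle control and DNA damage repair. Read-out: growth inhibition vs vehicle.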
For `Oc1ccc2c(c1)CCC2`, the growth inhibition is 8%.

For the molecule `Cc1ccc(S(=O)(=O)N2CC(CCl)N(S(=O)(=O)c3ccc(C)cc3)CC2CCl)cc1` (configuration not stated), the growth inhibition is 10.4%.

As for `CC/C(CC(=O)CCC(=O)Nc1ccccc1[N+](=O)[O-])=N/NC(=O)C[n+]1ccccc1`, the growth inhibition is 16.4%.

For the molecule `c1cnc(NC(Nc2cnccn2)C2CCCCC2)cn1`, the growth inhibition was -20.9%.

Regarding `CC(=O)Oc1cccc2c(/C=N/NC(N)=S)ncc(C)c12`, the growth inhibition is 83.5% (active).

On to `COC(=O)c1cc(Cl)ccc1NC(=O)C1CCCCC1`, for which the growth inhibition is 27.8%.

Regarding `O=C1/C(=C/c2ccccc2)CN(C(=O)CCN2CCOCC2)C/C1=C\c1ccccc1`, the growth inhibition was 31.6%.

In the case of `Cn1c(=O)ccc2c(=O)c3c(ccc4ccccc43)oc21`, the growth inhibition is -10.1%.

Consider `c1ccc(-c2nnc(-c3ccccc3)c3nonc23)cc1`, for which the growth inhibition is -12.8%.

As to `NC(Cc1ccc(OC(c2ccccc2)c2ccccc2)cc1)C(=O)O` (configuration not stated), the growth inhibition is -10.7%.

As to `CCOC1(c2ccccc2)c2ccccc2Sc2ccccc21`, the growth inhibition was -6.1%.

Turning to `CC(=O)OC(C)C1CCCC1OC(C)=O` (configuration not stated), the growth inhibition is 5.75%.

For `O=c1[nH]cnc2c(COCCO)c[nH]c12`, the growth inhibition was -3.95%.

On to `COc1ccccc1C1OC2=C(Nc3ccc([N+](=O)[O-])cc3N2)C1=O` (configuration not stated), for which the growth inhibition is 16.6%.

In the case of `COc1cccc(C2c3cc4c(cc3OC(N3CCCCC3)C2C)OCO4)c1O` (configuration not stated), the growth inhibition was 18.9%.

For `CCC/C=N/NC(=O)c1ccc(OC)cc1`, the growth inhibition was -46.9%.

On to `O=C1CCC2c3ccccc3NCN12` (configuration not stated), for which the growth inhibition is 22.4%.

On to `Cn1c(NC(=O)C(=O)NC23CC4CC(CC(C4)C2)C3)nc2ccccc21`, for which the growth inhibition was 5.8%.

With `CCCc1[nH]nc(CCC(=O)N(Cc2ccccc2)Cc2ccccc2)c1CC`, the growth inhibition is 2.3%.

For the molecule `COC1OC(CO)C(O)C2OCCOCCOC3C(OC)OC(CO)C(O)C3OCCOCCOC12` (configuration not stated), the growth inhibition was -7.7%.

`CCCCCCC(=O)NC(O)C(Cl)(Cl)C(C)Cl` (configuration not stated): the growth inhibition was -56.8%.

For the molecule `COc1ccc(N=C(N)N2CCCc3ccccc32)cc1`, the growth inhibition was -84.9%.

In the case of `CCCCCCCCCCCCCCCCCCCC/C=C/C1CC(=O)OC1=O` (configuration not stated), the growth inhibition was 26.8%.

As to `COS(=O)(=O)Cc1ccccc1`, the growth inhibition is -19.2%.

In the case of `O=C1CCCNC(=O)CCCN1`, the growth inhibition was -40.5%.

Consider `CCCN(CCC)CCCCCCCCN`, for which the growth inhibition was 12.8%.

With `Brc1ccc2nc(-c3ccccc3)c3ccccc3c2c1`, the growth inhibition was -25.4%.

With `CCCCc1noc(N)c1SCC`, the growth inhibition was -39.6%.

In the case of `N#Cc1c(-c2ccccc2)c[nH]c1/N=C/N`, the growth inhibition is -10.4%.

Regarding `C/C(N=NC(=S)N1CCCC1)=C1\C=CC=CN1O`, the growth inhibition was -5.6%.

For the molecule `Cc1cc(C)n(C2OC(CO)C(O)C(O)C2O)c(=S)c1C#N` (configuration not stated), the growth inhibition was 5.4%.

As for `CCOC(=O)c1cn2ccccc2c1C(=O)OCC`, the growth inhibition was -23.2%.

For the molecule `CCOC(=O)C(C(=O)OCC)C(=O)c1cc(OC)c(OC)c(OC)c1`, the growth inhibition was 7.35%.

Regarding `CN(C)C(=O)c1ccccc1`, the growth inhibition is 13.9%.

In the case of `C=C1C(=O)OC2CC(C)C3CC(O)OC(OCC)C3(C)CC12` (configuration not stated), the growth inhibition was 22.8%.

For `COc1ccc(C(=O)c2ccccc2)c(OC(=O)Nc2ccc(Cl)cc2)c1`, the growth inhibition is 3.8%.

For `Cc1nnc2sc(Cl)nn12`, the growth inhibition is 17.7%.

As for `COc1cc(C(C)Cl)ccc1OC(=O)c1ccccc1` (configuration not stated), the growth inhibition was -10.2%.

As to `CN(C)CCCNC=O`, the growth inhibition is -11.2%.

As for `CC1CC[N-]C(N)N1.CC1CC[N-]C(N)N1.[Cl][Pd][Cl]` (configuration not stated), the growth inhibition was -34.4%.

A short description of a further test: NCI Yeast Anticancer Drug Screen. Data for the bub3 strain (AID 167). Particulars: S. cerevisiae bub3 mutant strain, at 50.0 µM, stronger effect = higher value. The method in brief: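 Screening used yeast with an engineered genetic alteration affecting cell cycle control. Compound-exposed cultures were compared with vehicle cultures, and reduced growth was taken as inhibition.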
Take `Oc1ccc2c(c1)CCC2`: the growth inhibition is -10.8%.

Consider `Cc1ccc(S(=O)(=O)N2CC(CCl)N(S(=O)(=O)c3ccc(C)cc3)CC2CCl)cc1` (configuration not stated), for which the growth inhibition was 4.35%.

Take `CC/C(CC(=O)CCC(=O)Nc1ccccc1[N+](=O)[O-])=N/NC(=O)C[n+]1ccccc1`: the growth inhibition is -1.35%.

As for `c1cnc(NC(Nc2cnccn2)C2CCCCC2)cn1`, the growth inhibition was 4.25%.

In the case of `CC(=O)Oc1cccc2c(/C=N/NC(N)=S)ncc(C)c12`, the growth inhibition is 84.6% (active).

Take `COC(=O)c1cc(Cl)ccc1NC(=O)C1CCCCC1`: the growth inhibition was 15.2%.

For the molecule `O=C1/C(=C/c2ccccc2)CN(C(=O)CCN2CCOCC2)C/C1=C\c1ccccc1`, the growth inhibition is 66.8%.

In the case of `Cn1c(=O)ccc2c(=O)c3c(ccc4ccccc43)oc21`, the growth inhibition is -7.05%.

Turning to `c1ccc(-c2nnc(-c3ccccc3)c3nonc23)cc1`, the growth inhibition was 12.6%.

Regarding `NC(Cc1ccc(OC(c2ccccc2)c2ccccc2)cc1)C(=O)O` (configuration not stated), the growth inhibition is -13.6%.

In the case of `CCOC1(c2ccccc2)c2ccccc2Sc2ccccc21`, the growth inhibition was 14.4%.

`CC(=O)OC(C)C1CCCC1OC(C)=O` (configuration not stated): the growth inhibition was -15.1%.

Turning to `O=c1[nH]cnc2c(COCCO)c[nH]c12`, the growth inhibition is -34.3%.

Take `COc1ccccc1C1OC2=C(Nc3ccc([N+](=O)[O-])cc3N2)C1=O` (configuration not stated): the growth inhibition is 16.9%.

Turning to `COc1cccc(C2c3cc4c(cc3OC(N3CCCCC3)C2C)OCO4)c1O` (configuration not stated), the growth inhibition was -2.5%.

On to `CCC/C=N/NC(=O)c1ccc(OC)cc1`, for which the growth inhibition is 5.85%.

For `O=C1CCC2c3ccccc3NCN12` (configuration not stated), the growth inhibition was -15.2%.

On to `Cn1c(NC(=O)C(=O)NC23CC4CC(CC(C4)C2)C3)nc2ccccc21`, for which the growth inhibition is -7.25%.

On to `CCCc1[nH]nc(CCC(=O)N(Cc2ccccc2)Cc2ccccc2)c1CC`, for which the growth inhibition is -7.9%.

In the case of `COC1OC(CO)C(O)C2OCCOCCOC3C(OC)OC(CO)C(O)C3OCCOCCOC12` (configuration not stated), the growth inhibition is -0.5%.

Turning to `CCCCCCC(=O)NC(O)C(Cl)(Cl)C(C)Cl` (configuration not stated), the growth inhibition is -19.8%.

For the molecule `COc1ccc(N=C(N)N2CCCc3ccccc32)cc1`, the growth inhibition is 1.4%.

Turning to `CCCCCCCCCCCCCCCCCCCC/C=C/C1CC(=O)OC1=O` (configuration not stated), the growth inhibition is 16.9%.

As to `COS(=O)(=O)Cc1ccccc1`, the growth inhibition is -12.3%.

As for `O=C1CCCNC(=O)CCCN1`, the growth inhibition is -14.3%.

`CCCN(CCC)CCCCCCCCN`: the growth inhibition is -7.9%.

Turning to `Brc1ccc2nc(-c3ccccc3)c3ccccc3c2c1`, the growth inhibition was 14.8%.

In the case of `CCCCc1noc(N)c1SCC`, the growth inhibition was -9.2%.

As to `N#Cc1c(-c2ccccc2)c[nH]c1/N=C/N`, the growth inhibition was -10.2%.

For the molecule `C/C(N=NC(=S)N1CCCC1)=C1\C=CC=CN1O`, the growth inhibition was 7.95%.

Turning to `Cc1cc(C)n(C2OC(CO)C(O)C(O)C2O)c(=S)c1C#N` (configuration not stated), the growth inhibition is 8.4%.

With `CCOC(=O)c1cn2ccccc2c1C(=O)OCC`, the growth inhibition was -4.1%.

Regarding `CCOC(=O)C(C(=O)OCC)C(=O)c1cc(OC)c(OC)c(OC)c1`, the growth inhibition is 2.55%.

`CN(C)C(=O)c1ccccc1`: the growth inhibition is -9.25%.

As to `C=C1C(=O)OC2CC(C)C3CC(O)OC(OCC)C3(C)CC12` (configuration not stated), the growth inhibition is 32.2%.

With `COc1ccc(C(=O)c2ccccc2)c(OC(=O)Nc2ccc(Cl)cc2)c1`, the growth inhibition is 12.6%.

With `Cc1nnc2sc(Cl)nn12`, the growth inhibition was 12.9%.

Consider `COc1cc(C(C)Cl)ccc1OC(=O)c1ccccc1` (configuration not stated), for which the growth inhibition is 12.2%.

Consider `CN(C)CCCNC=O`, for which the growth inhibition was -0.45%.

As to `CC1CC[N-]C(N)N1.CC1CC[N-]C(N)N1.[Cl][Pd][Cl]` (configuration not stated), the growth inhibition was -0.15%.
